# Records with an inconclusive call do not appear. The source made the active and inactive calls. Calls follow the shape of the dose curve; as a rule, active = well fitted curve in the direction sought with a large enough effect; inconclusive = small, poorly fitted or top-dose-only effect, or another doubt; inactive = no such curve, though single readings can be large; an effect the other way counts as inactive or inconclusive.
# Assay: qHTS of pediatric cancer cell lines to identify multiple opportunities for drug repurposing: Confirmatory screen for MG 63 (6-TG R) cells (AID 1347119); also: nearly all actives have a fitted effect of over 55% in size;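 as to activity change, negative = cytotoxicity: plate controls were DMSO neutral control for no effect and bortezomib for full effect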
# Conditions: MG-63 (6-TG resistant) osteosarcoma viability; series mostly up to 45.9 µM; activity change, negative = cytotoxicity: at the top concentration
# Method in brief: (§1)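 Cells (500-1,000/well) rested 5 h, then received compounds for 48 h; metabolically active cells were measured by CellTiter-Glo luminescence. Final concentrations spanned up to 46 µM (MIPE, 11-point) or 0.59 nM-46 µM (NPC, 8-point) in primary screens, 11-point in follow-ups.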
# Potency is read from the fitted curve at half-maximal effect.
SMILES,"activity change, negative = cytotoxicity",Potency
CN1CCN(c2ncc(-c3cc(Cl)cc(Cl)c3Cl)c(N)n2)CC1,-45.9% (inactive),
C[C@@H]1[C@H](O)[C@@H](C)C=CC=CC=CC=CC=CC=CC=C[C@H](O[C@@H]2O[C@H](C)[C@H](O)[C@H](N)[C@@H]2O)C[C@@H]2O[C@](O)(C[C@@H](O)C[C@@H](O)[C@H](O)CC[C@@H](O)C[C@@H](O)CC(=O)O[C@H]1C)C[C@H](O)[C@@H]2C(=O)O,-25.3% (inactive),
CCC[C@H](N[C@@H](C)C(=O)N1[C@@H]2CCCC[C@H]2C[C@H]1C(=O)O)C(=O)OCC,-14.1% (inactive),
O=c1[nH]nc(OCCCc2ccc(Cl)cc2)c(NCc2cccnc2)c1Br,,5.22 µM (active)
CNC(=O)[C@H](CC1=CN=C2C=CCC=C12)NC(=O)[C@@H](CC(=O)NO)CC(C)C,,1.47 µM (active)
CCC(=O)OCC(=O)[C@@]1(OC(=O)CC)[C@@H](C)C[C@@H]2[C@H]3CCC4=CC(=O)C=C[C@]4(C)[C@@]3(F)[C@@H](O)C[C@@]21C,-5.11% (inactive),
CC[C@]1(O)C[C@H]2CN(CCC3=c4ccccc4=N[C]3[C@@](C(=O)OC)(c3cc4c(cc3OC)N(C)[C@H]3[C@@](O)(C(N)=O)[C@H](O)[C@]5(CC)C=CCN6CC[C@]43[C@@H]65)C2)C1,,0.261 µM (active)
COc1cc(CNC(=O)CCCCC=CC(C)C)ccc1O,6.01% (inactive),
CCC(C)SSc1ncc[nH]1 (centres undefined),,20.8 µM (active)
CCC(c1ccc(O)cc1)C(CC)c1ccc(O)cc1 (centres undefined),,8.27 µM (active)
CC(C)n1c(C=C[C@H](O)C[C@H](O)CC(=O)O)c(-c2ccc(F)cc2)c2ccccc21,,3.29 µM (active)
CC1CNc2c(cccc2S(=O)(=O)N[C@@H](CCCN=C(N)N)C(=O)N2CC[C@@H](C)C[C@@H]2C(=O)O)C1 (some centres undefined),9.82% (inactive),
C[C@@]1(c2cc(-c3cncnc3)c(F)cc2F)CCSC(N)=N1,,9.27 µM (active)
CC1=C(CC(=O)O)c2cc(F)ccc2C1=Cc1ccc(S(C)=O)cc1 (centres undefined),-7.9% (inactive),
CSc1cccc(Nc2ncc3cc(-c4c(Cl)cccc4Cl)c(=O)n(C)c3n2)c1,,1.85 µM (active)
CC1(COc2ccc3c(c2)ncn3-c2ccc3cccc(N4CCC(N)CC4)c3n2)COC1,12.1% (inactive),
Nc1ccn([C@@H]2O[C@H](CO)[C@@H](O)[C@H]2O)c(=O)n1,-8.92% (inactive),
COc1cc([C@@H]2c3cc4c(cc3[C@@H](O[C@@H]3O[C@@H]5CO[C@@H](C)O[C@@H]5[C@H](O)[C@@H]3O)[C@H]3COC(=O)[C@H]23)OCO4)cc(OC)c1O,,5.85 µM (active)
COc1cc2ncnc(Nc3cc(Br)c(O)c(Br)c3)c2cc1OC,27.7% (inactive),
CON(C)C(=O)N1N=C(c2cc(F)ccc2F)S[C@]1(CCCN)c1ccccc1,,0.0208 µM (active)
C[C@@H]1C[C@H]2[C@@H]3CCC4=CC(=O)C=C[C@]4(C)[C@@]3(F)[C@@H](O)C[C@]2(C)[C@@]1(O)C(=O)CO,-53.1% (inactive),
C[C@H](c1ccc(F)cc1CCCC(=O)O)N(c1cc(F)ccc1F)S(=O)(=O)c1ccc(Cl)cc1,-13.8% (inactive),
Cc1ccc(C(=O)N(CCCN)[C@@H](c2nc3cc(Cl)ccc3c(=O)n2Cc2ccccc2)C(C)C)cc1,,0.0759 µM (active)
Cc1ccc(C(=O)N(CCCN)[C@@H](c2oc3cc(Cl)ccc3c(=O)c2Cc2ccccc2)C(C)C)cc1,,0.0233 µM (active)
COC(=O)Nc1ccc(-c2nc(N3CCOCC3)c3cnn(C4CCN(C(=O)OC)CC4)c3n2)cc1,,1.31 µM (active)
O=C1Nc2ccc(I)cc2C1=Cc1cc(Br)c(O)c(Br)c1,-27% (inactive),

# Assay: qHTS of pediatric cancer cell lines to identify multiple opportunities for drug repurposing: Confirmatory screen for control Hh wild type fibroblast cells (AID 1347121); also: nearly all actives have a fitted effect of over 70% in size;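 as to activity, negative = cytotoxic: plate controls were DMSO for no effect and bortezomib for full effect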
# Conditions: viability qHTS; series mostly up to 45.9 µM; activity, negative = cytotoxic: at the top concentration
# Method in brief: as §1
SMILES,"activity, negative = cytotoxic",Potency
COc1cc2c(cc1OC)[C@@H]1Cc3ccc(OC)c(OC)c3CN1CC2,-17.1% (inactive),
CN1CCN(c2ncc(-c3cc(Cl)cc(Cl)c3Cl)c(N)n2)CC1,-19.7% (inactive),
C[C@@H]1[C@H](O)[C@@H](C)C=CC=CC=CC=CC=CC=CC=C[C@H](O[C@@H]2O[C@H](C)[C@H](O)[C@H](N)[C@@H]2O)C[C@@H]2O[C@](O)(C[C@@H](O)C[C@@H](O)[C@H](O)CC[C@@H](O)C[C@@H](O)CC(=O)O[C@H]1C)C[C@H](O)[C@@H]2C(=O)O,-1.21% (inactive),
CCC[C@H](N[C@@H](C)C(=O)N1[C@@H]2CCCC[C@H]2C[C@H]1C(=O)O)C(=O)OCC,-6.41% (inactive),
O=c1[nH]nc(OCCCc2ccc(Cl)cc2)c(NCc2cccnc2)c1Br,,10.4 µM (active)
CCC(=O)OCC(=O)[C@@]1(OC(=O)CC)[C@@H](C)C[C@@H]2[C@H]3CCC4=CC(=O)C=C[C@]4(C)[C@@]3(F)[C@@H](O)C[C@@]21C,-2.38% (inactive),
CC[C@]1(O)C[C@H]2CN(CCC3=c4ccccc4=N[C]3[C@@](C(=O)OC)(c3cc4c(cc3OC)N(C)[C@H]3[C@@](O)(C(N)=O)[C@H](O)[C@]5(CC)C=CCN6CC[C@]43[C@@H]65)C2)C1,-11.5% (inactive),
COc1cc(CNC(=O)CCCCC=CC(C)C)ccc1O,-0.376% (inactive),
CCC(C)SSc1ncc[nH]1 (centres undefined),-12.9% (inactive),
CCC(c1ccc(O)cc1)C(CC)c1ccc(O)cc1 (centres undefined),4.64% (inactive),
CC1CNc2c(cccc2S(=O)(=O)N[C@@H](CCCN=C(N)N)C(=O)N2CC[C@@H](C)C[C@@H]2C(=O)O)C1 (some centres undefined),6.04% (inactive),
C[C@@]1(c2cc(-c3cncnc3)c(F)cc2F)CCSC(N)=N1,-12.2% (inactive),
CC1=C(CC(=O)O)c2cc(F)ccc2C1=Cc1ccc(S(C)=O)cc1 (centres undefined),0.767% (inactive),
Cc1ccccc1-n1c(Cn2nc(-c3cccc(O)c3)c3c(N)ncnc32)nc2cccc(C)c2c1=O,-5.27% (inactive),
CCC[C@H](Nc1nc(-c2ccc(NC(=O)NCC)c(OC)c2)ncc1C)c1cccnc1,-12.2% (inactive),
Cc1cccc(-c2[nH]c(C(C)(C)C)nc2-c2ccc3c(c2)OCO3)n1,,8.27 µM (active)
CCN(CCO)CCCOc1ccc2c(Nc3cc(CC(=O)Nc4cccc(F)c4)[nH]n3)ncnc2c1,-10.6% (inactive),
CC[C@H](NC(=O)[C@H](C)NC)C(=O)N1C[C@@H](O)C[C@H]1Cc1c(-c2[nH]c3cc(F)ccc3c2C[C@H]2C[C@H](O)CN2C(=O)[C@H](CC)NC(=O)[C@H](C)NC)[nH]c2cc(F)ccc12,-17.6% (inactive),
CC1(COc2ccc3c(c2)ncn3-c2ccc3cccc(N4CCC(N)CC4)c3n2)COC1,9.18% (inactive),
Nc1ccn([C@@H]2O[C@H](CO)[C@@H](O)[C@H]2O)c(=O)n1,0.349% (inactive),
COc1cc([C@@H]2c3cc4c(cc3[C@@H](O[C@@H]3O[C@@H]5CO[C@@H](C)O[C@@H]5[C@H](O)[C@@H]3O)[C@H]3COC(=O)[C@H]23)OCO4)cc(OC)c1O,-2.07% (inactive),
COc1cc2ncnc(Nc3cc(Br)c(O)c(Br)c3)c2cc1OC,3.56% (inactive),
CON(C)C(=O)N1N=C(c2cc(F)ccc2F)S[C@]1(CCCN)c1ccccc1,-6.95% (inactive),
C[C@@H]1C[C@H]2[C@@H]3CCC4=CC(=O)C=C[C@]4(C)[C@@]3(F)[C@@H](O)C[C@]2(C)[C@@]1(O)C(=O)CO,1.86% (inactive),
C[C@H](c1ccc(F)cc1CCCC(=O)O)N(c1cc(F)ccc1F)S(=O)(=O)c1ccc(Cl)cc1,3.62% (inactive),
CN(C(Cc1ccc(OS(=O)(=O)c2cccc3cnccc23)cc1)C(=O)N1CCN(c2ccccc2)CC1)S(=O)(=O)c1cccc2cnccc12 (centres undefined),-15% (inactive),
Cc1ccc(C(=O)N(CCCN)[C@@H](c2nc3cc(Cl)ccc3c(=O)n2Cc2ccccc2)C(C)C)cc1,-4.96% [at 95.5 µM] (inactive),
Cc1csc(-c2nnc(Nc3ccc(Oc4ncccc4-c4ccnc(N)n4)cc3)c3ccccc23)c1,-5.31% (inactive),

# Source: PubChem BioAssay (NCATS)
